Experimental data published in PubChem BioAssay (NCATS).
Results filed as inconclusive are left out. Calls of active or inactive are those of the source. Calls come from the whole dose curve; as a rule, active = well fitted inhibition curve with a large enough effect; inconclusive = small, poorly fitted or top-dose-only effect; inactive = flat fitted curve, though single readings scatter.

What was measured:
[1] = tested on: KB-3-1; test: Cytotoxic Profiling of Annotated Libraries Using Quantitative High-Throughput Screening (AID 1296008); conditions: Five cell lines viability, CellTiter-Glo ATP luminescence, 48-72 h; max response: stronger effect = lower value; for max response: % is set by controls: 0 for no effect and ±100 for the full control effect
In short: (§1)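 Compounds were pin-transferred onto cells and incubated 48 or 72 hr at 37 degree Celsius, 95% humidity. CellTiter-Glo was added, plates sat 10 min at room temperature, then ATP-coupled luminescence was imaged as the viability read-out.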

[2] = tested on: NIH3T3; test: as above; conditions: Five cell lines viability, CellTiter-Glo ATP luminescence, 48-72 h; max response: stronger effect = lower value
In short: as §1

[3] = tested on: CRL-7250; test: qHTS assay to identify novel small-molecules to repurpose for Merkel cell carcinoma treatment (AID 1296009); conditions: MCC and control cell lines, CellTiter-Glo viability, 72 h; at 44.8 µM (top of the series) unless noted
In short: (§2)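 Cells exposed to NPC (8-point) and MIPE (11-point) compound dilutions for 72 hr at 37 degree celsius; viability read by CellTiter-Glo luminescence, normalized to no-cell and DMSO in-plate controls.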

[4] = tested on: HEK293T; test: as above; conditions: MCC and control cell lines, CellTiter-Glo viability, 72 h; at 44.8 µM (top of the series) unless noted
In short: as §2

[5] = tested on: HACAT; test: as above; conditions: MCC and control cell lines, CellTiter-Glo viability, 72 h; at 44.8 µM (top of the series) unless noted
In short: as §2

[6] = tested on: NIH3T3; test: as above; conditions: MCC and control cell lines, CellTiter-Glo viability, 72 h; at 44.8 µM (top of the series) unless noted
In short: as §2

Measured: max response
Note: nearly all actives have a fitted effect of over 60% in size.

CCc1c(C(=O)C(N)=O)c2c(OCC(=O)OC)cccc2n1Cc1ccccc1
inactive: [1] | [2] -0.844% | [3] | [4]

C=C1[C@@H]2CC[C@@]3(C)[C@H](c4ccoc4)OC(=O)C[C@]13O[C@H]1CC(=O)C(C)(C)[C@H](C(OC(C)=O)C(=O)OC)[C@]12C (some centres undefined)
inactive: [1] -6.59% | [2] -2.92% | [3] inactive [at 17.4 µM] | [5] inactive [at 17.4 µM]

O=C(O)c1ccnc2cc(C(OCCN3CCCCC3)c3ccccc3Cl)[nH]c12 (centres undefined)
inactive: [1] | [2] -0.205% | [3] | [5] | [4]

N#CC(OC1OC(COC2OC(CO)C(O)C(O)C2O)C(O)C(O)C1O)c1ccccc1 (centres undefined)
inactive: [1] 9.88% | [2] | [3] inactive [at 17.4 µM] | [5] inactive [at 17.4 µM] | [4] inactive [at 17.4 µM] | [6] inactive [at 17.4 µM]

COC(=O)C1(C)CCC(O)C2(C)c3c(O)cc(C(C)C)cc3C(O)C(OC(C)=O)C12 (centres undefined)
inactive: [1] | [2] 0.503% | [3] inactive [at 17.4 µM] | [4] inactive [at 17.4 µM]

C[C@]12CC[C@H]3[C@@H](CCC4=C(O)C(=O)CC[C@@H]43)[C@@H]1CC[C@@H]2OC(=O)CCC1CCCC1
inactive: [1] -5.37%

CC1(C)[C@H](C=C(Cl)Cl)[C@H]1C(=O)OCc1c(F)c(F)cc(F)c1F
inactive: [1] -0.195%

CC(CCc1ccc(O)cc1)O[C@@H]1O[C@H](CO[C@H]2OC[C@](O)(CO)[C@H]2O)[C@@H](O)[C@H](O)[C@H]1O (some centres undefined)
inactive: [1] 6.77% | [2] 3.14% | [3] inactive [at 17.4 µM] | [5] inactive [at 17.4 µM] | [4] inactive [at 17.4 µM]

CC[C@H]1CN2CC[C@H]1C[C@@H]2[C@@H](O)c1ccnc2ccc(OC)cc12
inactive: [1] 5.11% | [2] | [3] | [5] | [4] | [6]

COc1c(C(C)C)cc2c(c1O)[C@@]1(C(=O)O)CCCC(C)(C)C1CC2 (some centres undefined)
inactive: [1] | [2] 0.972% | [3] | [4]

CC(C)[C@@H](CN1CC[C@@](C)(c2cccc(O)c2)[C@@H](C)C1)NC(=O)[C@H]1Cc2ccc(O)cc2CN1
inactive: [1] 4.16% | [2] | [3] | [5] | [6]

C[C@H](NC(=O)Cc1cc(F)cc(F)c1)C(=O)N[C@@H]1N=C(c2ccccc2)c2ccccc2N(C)C1=O
inactive: [1] 4.54% | [2] -0.0571% | [3] | [5]

C[C@@]12C[C@@H](c3ccoc3)OC(=O)C1CC[C@]1(C)[C@H]2[C@H]2C=C[C@]1(O)C(=O)O2 (some centres undefined)
inactive: [1] 3.68% | [2] | [3] | [4] | [6]

COc1cc(C)[nH]c(=O)c1CNC(=O)c1c(C)n([C@H](C)C2CCOCC2)c2ccccc12
inactive: [1] | [2] | [3] | [4] | [6]

COC(=O)C1(C)CCC(O)C2(C)c3cc(O)c(C(C)C)cc3C(O)C(OC(C)=O)C12 (centres undefined)
inactive: [1] | [2] 3.45% | [3] inactive [at 17.4 µM] | [5] inactive [at 17.4 µM]

COCC1OC(=O)c2coc3c2C1(C)C1=C(C3=O)C2CCC(=O)C2(C)CC1O (centres undefined)
inactive: [1] | [2] | [3] | [5] | [4] | [6]

C[C@H]1C(=O)O[C@H]2[C@H](O)[C@]34C5OC(=O)[C@]3(O[C@@H]3OC(=O)[C@H](O)C34[C@H](C(C)(C)C)[C@H]5O)C12O (some centres undefined)
inactive: [1] | [2] | [3] inactive [at 17.4 µM] | [5] inactive [at 17.4 µM] | [6] inactive [at 17.4 µM]

CCC(C)(OC(C)=O)C(=O)O[C@H]1[C@H](OC(C)=O)C[C@@H]2[C@@](C)([C@@H]3C[C@H]4C=CO[C@H]4O3)[C@H](C)C[C@H](OC(C)=O)[C@@]2(COC(C)=O)[C@@]12CO2 (some centres undefined)
inactive: [1] 8.14% | [2] | [3] inactive [at 17.4 µM] | [5] inactive [at 17.4 µM] | [4] inactive [at 17.4 µM] | [6] inactive [at 17.4 µM]

Cc1cccc(NC(=O)N[C@@H]2N=C(c3ccccc3)c3ccccc3N(C)C2=O)c1
inactive: [1] 9% | [2] | [3] | [5] | [6]

CC1C/C=C/C(O)C(O)CC/C=C/c2cc(O)cc(O)c2C(=O)O1 (centres undefined)
inactive: [1] 0.529% | [2] 3.47% | [3] | [4]
